The supplement of paper PMC8728848
Only a selection was taken, and the strongest signals are over-represented in it overall.

Columns and labels:
Assay in all cases: glycan array binding signal (z-score within array); higher = stronger binding
Details in all cases: glycan notation: IUPAC condensed, linker removed
[1] = target: Gal3S(b1-4)GlcNAc
How it was run: (§1)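 Glycan array binding is given as a within-array Z-score, which can be read as non-binding when negative. The arrays, 3228 of them, came from the Consortium for Functional Glycomics database and were retained only where the protein sequence was available. Z-scores were averaged across arrays of the same protein sequence at different concentrations or buffers and across linkers.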

[2] = target: Gal3S(b1-4)[Fuc(a1-3)]Glc6S
How it was run: as §1

[3] = target: Gal3S(b1-4)[Fuc(a1-3)]GlcNAc
How it was run: as §1

[4] = target: Gal6S(b1-4)GlcNAc6S
How it was run: as §1

[5] = target: GalNAc(a1-3)GalNAc
How it was run: as §1

[6] = target: GalNAc(b1-3)Gal(a1-4)Gal(b1-4)GlcNAc(b1-3)Gal(b1-4)Glc
How it was run: as §1

[7] = target: GalNAc(b1-3)Gal(a1-6)Gal(b1-4)Glc
How it was run: as §1

[8] = target: GalNAc3S(b1-4)GlcNAc3S
How it was run: as §1

[9] = target: Glc(a1-4)Glc
How it was run: as §1

[10] = target: GlcNAc(a1-4)Gal(b1-4)GlcNAc(b1-3)Gal(b1-4)[Fuc(a1-3)]GlcNAc(b1-3)Gal(b1-4)[Fuc(a1-3)]GlcNAc
How it was run: as §1

[11] = target: GlcNAc(b1-3)Gal(b1-4)GlcNAc(b1-3)Gal(b1-4)GlcNAc(b1-2)Man(a1-3)[GlcNAc(b1-3)Gal(b1-4)GlcNAc(b1-3)Gal(b1-4)GlcNAc(b1-2)Man(a1-6)]Man(b1-4)GlcNAc(b1-4)GlcNAc
How it was run: as §1

[12] = target: GlcNAc(b1-3)Gal(b1-4)GlcNAc(b1-3)Gal(b1-4)GlcNAc(b1-3)Gal(b1-4)GlcNAc(b1-2)Man(a1-3)[GlcNAc(b1-3)Gal(b1-4)GlcNAc(b1-3)Gal(b1-4)GlcNAc(b1-3)Gal(b1-4)GlcNAc(b1-2)Man(a1-6)]Man(b1-4)GlcNAc(b1-4)GlcNAc
How it was run: as §1

[13] = target: GlcNAc(b1-4)[GlcNAc(b1-6)]GalNAc
How it was run: as §1

[14] = target: Kdn(a2-6)Gal(b1-4)GlcNAc
How it was run: as §1

[15] = target: Man(a1-2)Man(a1-3)[Man(a1-2)Man(a1-6)]Man(a1-6)[Man(a1-2)Man(a1-2)Man(a1-3)]Man
How it was run: as §1

[16] = target: Man(a1-2)Man(a1-3)[Man(a1-2)Man(a1-6)]Man(a1-6)[Man(a1-2)Man(a1-2)Man(a1-3)]Man(b1-4)GlcNAc(b1-4)GlcNAc
How it was run: as §1

[17] = target: Man(a1-2)Man(a1-6)[Man(a1-3)]Man(a1-6)[Man(a1-2)Man(a1-2)Man(a1-3)]Man
How it was run: as §1

[18] = target: Neu5Ac(a2-3)Gal(b1-3)GlcNAc(b1-2)Man
How it was run: as §1

[19] = target: Neu5Ac(a2-3)Gal(b1-3)GlcNAc(b1-6)GalNAc
How it was run: as §1

[20] = target: Neu5Ac(a2-3)Gal(b1-3)[Fuc(a1-4)]GlcNAc
How it was run: as §1

[21] = target: Neu5Ac(a2-3)Gal(b1-3)[GlcNAc(b1-6)]GalNAc
How it was run: as §1

[22] = target: Neu5Ac(a2-3)Gal(b1-3)[Neu5Ac(a2-6)]GlcNAc(b1-3)[Fuc(a1-3)[Gal(b1-4)]GlcNAc(b1-6)]Gal(b1-4)Glc
How it was run: as §1

[23] = target: Neu5Ac(a2-3)Gal(b1-4)GlcNAc(b1-3)Gal(b1-4)GlcNAc(b1-3)Gal(b1-4)GlcNAc(b1-2)Man(a1-3)[Neu5Ac(a2-3)Gal(b1-4)GlcNAc(b1-3)Gal(b1-4)GlcNAc(b1-3)Gal(b1-4)GlcNAc(b1-2)Man(a1-6)]GalNAc
How it was run: as §1

[24] = target: Neu5Ac(a2-3)Gal(b1-4)[Fuc(a1-3)]GlcNAc(b1-3)Gal(b1-4)[Fuc(a1-3)]GlcNAc(b1-3)Gal(b1-4)[Fuc(a1-3)]GlcNAc
How it was run: as §1

[25] = target: Neu5Ac(a2-3)Gal(b1-4)[Fuc(a1-3)]GlcNAc(b1-3)GalNAc
How it was run: as §1

[26] = target: Neu5Ac(a2-6)Gal(b1-4)Glc
How it was run: as §1

[27] = target: Neu5Ac(a2-6)Gal(b1-4)GlcNAc(b1-2)Man(a1-3)[Man(a1-6)]Man(b1-4)GlcNAc(b1-4)GlcNAc
How it was run: as §1

[28] = target: Neu5Ac(a2-6)Gal(b1-4)GlcNAc(b1-3)Gal(b1-4)GlcNAc
How it was run: as §1

[29] = target: Neu5Ac(a2-6)Gal(b1-4)GlcNAc(b1-3)Gal(b1-4)GlcNAc(b1-3)Gal(b1-4)GlcNAc
How it was run: as §1

[30] = target: Neu5Ac(a2-6)Gal(b1-4)GlcNAc(b1-3)[Neu5Ac(a2-6)Gal(b1-4)GlcNAc(b1-6)]GalNAc
How it was run: as §1

[31] = target: Neu5Ac(a2-6)Gal(b1-4)GlcNAc(b1-6)[Gal(b1-3)GlcNAc(b1-3)]Gal(b1-4)Glc
How it was run: as §1

[32] = target: Neu5Ac(a2-6)GlcNAc(b1-4)GlcNAc
How it was run: as §1

[33] = target: Neu5Ac(a2-8)Neu5Ac(a2-3)[GalNAc(b1-4)]Gal(b1-4)Glc
How it was run: as §1

[34] = target: Neu5Gc(a2-3)Gal(b1-4)Glc
How it was run: as §1

B1: EUL D1A second (Oryza sativa) (protein)
chain: GAATACTIGGVPVHTVRVFSAAGEDYCLTVRNGTACLAPKNPRDDYQHWIKDMRHSNKIRDEEGYPAFALVNKVTGEAIKHSTGQGHPVKLVPYNPEYQDESVLWTESKDVGKGFRCIRMVNNIYLNFDAFHGDKDHGGIHDGTEIVLWKWCEGDNQRWKILPWILEQKLISEEDLNSAVDHHHHHH
Q: Which results are given for B1?
A: glycan array binding signal (z-score) [1]: 0.255; glycan array binding signal (z-score) [2]: 2.74; glycan array binding signal (z-score) [3]: 2.4; glycan array binding signal (z-score) [4]: 0.99; glycan array binding signal (z-score) [5]: -0.302; glycan array binding signal (z-score) [6]: -0.809; glycan array binding signal (z-score) [7]: -0.495; glycan array binding signal (z-score) [8]: -0.9; glycan array binding signal (z-score) [9]: 0.317; glycan array binding signal (z-score) [10]: 2.44; glycan array binding signal (z-score) [11]: 0.61; glycan array binding signal (z-score) [12]: 0.539; glycan array binding signal (z-score) [13]: -0.443; glycan array binding signal (z-score) [14]: -1.38; glycan array binding signal (z-score) [15]: -0.985; glycan array binding signal (z-score) [16]: 1.93; glycan array binding signal (z-score) [17]: 0.706; glycan array binding signal (z-score) [18]: 3.06; glycan array binding signal (z-score) [19]: -0.587; glycan array binding signal (z-score) [20]: 0.596; glycan array binding signal (z-score) [21]: 0.412; glycan array binding signal (z-score) [22]: 1.26; glycan array binding signal (z-score) [23]: 3.53; glycan array binding signal (z-score) [24]: -0.112; glycan array binding signal (z-score) [25]: 2.61; glycan array binding signal (z-score) [26]: 0.113; glycan array binding signal (z-score) [27]: 0.117; glycan array binding signal (z-score) [28]: 0.827; glycan array binding signal (z-score) [29]: -2.05; glycan array binding signal (z-score) [30]: 2.81; glycan array binding signal (z-score) [31]: 0.242; glycan array binding signal (z-score) [32]: -0.238; glycan array binding signal (z-score) [33]: 0.083; glycan array binding signal (z-score) [34]: 0.509
